# Shown are actives, neighbours in structure and some others; about 10% of the full set was active somewhere.
# KB-3-1 tox: KB-3-1 parental cell cytotoxicity | Potency, µM (titrated, usually from 46.1 µM), hits mostly cytotoxic | 400,000 tested, 1.4% active | KB-3-1 viability, CellTiter-Glo ATP luminescence, 72 h; note: nearly all actives have a fitted effect of over 60% in size
#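 Cytotoxicity in the drug-sensitive parental line KB-3-1 was scored as loss of CellTiter-Glo luminescence following 72 h incubation with compound. Values come from curve fitting of normalized concentration-response data.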
# RORgamma inh: inhibitors of mouse ROR gamma transcriptional activity; P51450; Drosophila S2 Gal4-RORgamma UAS-luciferase reporter, 20 h; Potency, µM (titrated, usually from 53.6 µM), usual class: inhibitors; 310,000 tested, 5.4% active; note: nearly all actives have a fitted effect of over 60% in size
# Target sequence (P51450 whole entry, looked up, the tested form may be a part): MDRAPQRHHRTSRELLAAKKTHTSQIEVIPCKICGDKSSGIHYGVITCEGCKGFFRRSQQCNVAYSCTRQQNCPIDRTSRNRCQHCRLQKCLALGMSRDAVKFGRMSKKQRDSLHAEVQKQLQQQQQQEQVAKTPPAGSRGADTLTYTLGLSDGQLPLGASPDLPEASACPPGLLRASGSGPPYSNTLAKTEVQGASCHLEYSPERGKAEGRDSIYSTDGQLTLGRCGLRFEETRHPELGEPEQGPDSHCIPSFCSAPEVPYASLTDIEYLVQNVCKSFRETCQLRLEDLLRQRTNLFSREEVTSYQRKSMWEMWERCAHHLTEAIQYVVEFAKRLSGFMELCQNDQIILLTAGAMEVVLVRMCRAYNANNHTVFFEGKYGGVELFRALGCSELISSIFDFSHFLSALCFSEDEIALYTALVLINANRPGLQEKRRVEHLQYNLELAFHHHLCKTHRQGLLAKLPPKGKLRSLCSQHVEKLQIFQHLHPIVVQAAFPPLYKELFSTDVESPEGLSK
#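 ROR gamma transcriptional activity was tracked as Gal4-UAS luciferase output in stably transfected Drosophila Schneider cells, with compound added 1 hr before 700 uM copper sulfate induction and a 20 hr ambient-temperature incubation.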
# Gal4-VP16 FLuc: counter-screen for ROR gamma inhibitors: Gal4-VP16 reporter. Drosophila S2 Gal4-VP16 UAS-luciferase, luminescence, 20 h. Potency, µM (highest dose often 53.6 µM), most hits filed as inhibitors. 310,000 tested, 3.5% active. AID 2546;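 note: Gal4-VP16 expression switched on by copper sulfate through the metallothionein promoter; nearly all actives have a fitted effect of over 50% in size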
# SW480 rereplic: inducers of DNA re-replication in SW480 colon cancer cells | SW480 DNA re-replication, Hoechst DNA content imaging, 48 h | Potency, µM (highest dose often 46.1 µM), usual class: activators | 340,000 tested, 1.8% active | AID 624297; note: nearly all actives have a fitted effect of over 55% in size
#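 Treated cells incubate 48 hr (37 C, 5% CO2), are stained 40 min with Hoechst, and nuclear fluorescence is enumerated; a rise in nuclei with high DNA signal marks re-replication.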
# KB-V1 cytotox: KB-V1 MDR subline cytotoxicity | KB-V1 MDR cells viability, CellTiter-Glo, 72 h | Potency, µM (doses to about 46.1 µM), hits mostly cytotoxic | 400,000 tested, 3.4% active | AID 1347076; note: nearly all actives have a fitted effect of over 60% in size
#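 Cells of the MDR subline KB-V1 are plated, dosed with compound at multiple concentrations, and incubated 72 h at 37 degrees C; CellTiter-Glo is then added and luminescence read after 10 min.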
# MCF10A rereplic: inducers of DNA re-replication in MCF 10A breast cells; MCF 10A DNA re-replication, Hoechst nuclear intensity, 48 h; Potency, µM (series often up to 46.1 µM), actives largely listed as activators; 350,000 tested, 2.9% active; AID 624296; note: nearly all actives have a fitted effect of over 50% in size
# Numbers stand for hits; – = inactive; ? = inconclusive; · = no result given; ! = not active in a repeat; [ ] = dose if it differs, or a comment. Calls come from the whole dose curve; as a rule, active = well fitted curve in the direction sought with a large enough effect; inconclusive = small, poorly fitted or top-dose-only effect, or another doubt; inactive = no such curve, though single readings can be large; an effect the other way counts as inactive or inconclusive.
SMILES,KB-3-1 tox,RORgamma inh,Gal4-VP16 FLuc,SW480 rereplic,KB-V1 cytotox,MCF10A rereplic
CCN1C(=O)c2ccccc2Sc2ccc(NC(=O)Nc3cccc([N+](=O)[O-])c3C)cc21,–,·,·,·,–,·
O=C(Nc1ccccc1C(=O)NC1CC1)c1ccc([N+](=O)[O-])o1,–,·,·,6.5µM,?,16µM
COc1ccc(OC)c(NC(=O)c2nc(S(=O)(=O)Cc3ccccc3F)ncc2Cl)c1,?,·,·,·,–,·
COc1ccccc1CCNC(=O)c1cccn1-c1nnc(N2CCCC2)s1,–,·,·,·,–,·
CCOc1ccccc1Nc1nc(-c2sc(C)nc2C)cs1,?,8.91µM,?,?,?,?
O=C1/C(=C/c2cccnc2)SC(=S)N1C1CCS(=O)(=O)C1 (stereo not given),?,11µM,?,?,?,15µM
Cn1nc(-c2ccccc2)cc1NC(=O)[C@@H]1O[C@H](CO)[C@H](O)[C@H](O)[C@H]1O,–,·,·,·,–,·
CCOc1ccc(/C=N/NC(=O)Nc2ccccc2)cc1,–,–,–,–,–,–
CN(C)S(=O)(=O)c1ccc(N2C(=O)CC2(/C=C/c2ccccc2)C(=O)NC2CCCC2)cc1 (stereo not given),–,–,?,–,5.17µM,–
CCc1c(C)c(C#N)c2nc3ccccc3n2c1Cl,·,2.8µM,–,·,·,·
COC(=O)[C@@]1(Cc2ccc(OC)cc2)[C@H]2c3cc(C(=O)N4CCCC4)n(CCc4ccc(O)c(OC)c4)c3C[C@H]2CN1C(=O)c1ccccc1,·,–,–,·,·,·
CCNC(=O)C1CCCN1S(=O)(=O)c1ccc2ccccc2c1 (stereo not given),?,–,–,–,–,–
Cc1cccc(NC(=O)c2ccc3ccccc3n2)c1C,–,1.8µM,?,–,–,–
S=C1NCCc2ccccc2C1c1ccccc1Cl (stereo not given),–,7.94µM,3.55µM,–,–,–
Cn1c(=O)c2c(nc(NCCNC(=O)c3ccco3)n2Cc2ccc(F)cc2)n(C)c1=O,?,–,–,–,?,–
Cc1cccc(N2CCN(C(=O)C3CCN(c4ncnc5c4nc4n5CCCCC4)CC3)CC2)c1C,?,?,8.9µM,–,–,?
CCN(c1ncnc2c1cnn2-c1cccc(Cl)c1)C1CCCCC1,–,·,·,·,–,·
O=C(Nc1ccon1)C(Sc1ccccc1)c1ccccc1 (stereo not given),–,?,–,–,–,–
CC1CCCCN1C(=O)CSc1nnc(-c2cccnc2)n1C1CCCCC1 (stereo not given),–,–,–,–,14.6µM,–
COc1cc2nc(/C=C/c3ccc(N(C)C)cc3)sc2cc1SC,–,–,–,21µM,–,3.3µM
O=C(Nc1ccc(N2CCOCC2)c(Cl)c1)c1ccccc1Cl,–,–,–,–,–,–
Cn1c(=O)n(C)c2cc([N+](=O)[O-])c(N3CCN(S(C)(=O)=O)CC3)cc21,–,–,–,–,–,–
CN(C(=O)C(C)(C)C)c1ccc(OCC(=O)N2CCc3ccccc3C2)cc1,?,?,?,–,4.6µM,–
Cc1ccco1,·,–,–,·,·,·
O=C(CNc1ccc(F)cc1)N/N=C/c1c(O)ccc2ccccc12,?,1.26µM,2.82µM,?,–,–
SMILES,KB-3-1 tox,RORgamma inh,Gal4-VP16 FLuc,SW480 rereplic,KB-V1 cytotox,MCF10A rereplic
Nc1cccc2c1C(=O)N(Cc1cccc(Cl)c1)C2=O,–,–,–,?,–,16µM
CC(=O)c1cccc(Nc2ccc(C#N)cc2)c1,–,·,·,·,–,·
O=c1[nH]cnc2sc(-c3ccccc3)cc12,–,–,–,–,–,–
Cc1nn(C)cc1/C=N/NC(=O)c1ccc2c(c1)OCO2,–,–,–,–,–,?
O=C(CN1C(=O)COc2ccccc21)NCCCN1CCOCC1,–,–,–,–,?,–
O=C(CCc1ccccc1)NNC(=S)NC(=O)c1ccc(Cl)cc1,–,12.6µM,11.2µM,–,?,–
COc1ccc(C2/C=C\CN([S+](=O)([O-])c3ccc4ccccc4c3)C(C)C(=O)N2Cc2ccc(F)cc2)cc1 (stereo not given),·,–,–,·,·,·
COc1ccccc1C(=O)N1c2ccccc2Sc2ccccc21,21µM,?,–,?,?,23µM
S=C(Nc1ccccc1)Nc1ccc(Br)cn1,–,0.891µM,5.62µM,–,–,–
O=C(COc1ccc(Cl)cc1)Nc1nnc(-c2ccc3c(c2)CCCC3)o1,–,–,?,–,–,–
COC(=O)C1=C(C)NC(=S)NC1/C=C/c1ccccc1 (stereo not given),–,6.3µM,16µM,–[1.84 µM],–,–
COc1ccc(OCCNC(=S)Nc2cccc3ccccc23)cc1,–,2.8µM,6.3µM,?,?,–
COCCNC(=S)N/N=C1\CC(C)CC(C)(C)C1 (stereo not given),–,1µM,3.55µM,–,–,?
Cc1cccc(NC(=O)Cn2c(O)c(N=NC(N)=S)c3ccccc32)c1,–,?,?,–,–,–
COC(=O)N[C@@H](c1ccc(Br)cc1)C(C(=O)OC)C(=O)OC,·,–,–,·,·,·
Cc1cc(C)nc(NC(=O)/C=C/c2cccs2)c1,–,–,–,–,–,–
CC(C)N(Cc1nc(-c2ccccc2)no1)C(=O)CN1C(=O)c2ccccc2C1=O,–,?,–,–,10.3µM,–
C[N+]1(CC(=O)c2ccc(-c3ccccc3)cc2)CCOCC1,–,·,·,·,–,·
CSc1cccc(NC(=S)N2CCCN(Cc3cccc(Cl)c3)C2)c1,–,10µM,?,?,?,?
CCc1ccccc1NC(=S)N1CCCCCC1,–,14µM,?,–,–,–
COc1ccc(CNC(=O)c2ccc(N3CCCC3)c(NC(=O)NCc3ccc(F)cc3)c2)cc1,?,·,·,·,–,·
COc1ccc(OC)c(Nc2cc(C)nc3ccccc23)c1,?,–,–,–,18.4µM,?
Cc1ccc(S(=O)(=O)C2(C(=O)N3CCCCCC3)CC2)cc1,–,–,–,–,23µM,–
COc1ccccc1N=c1oc2cc(O)ccc2cc1C(=O)NCC1CCCO1 (stereo not given),–,–,–,–,–,–
COc1cc(OC)cc(-c2nnc(NC(=O)CCS(=O)(=O)c3ccc(C)cc3)o2)c1,–,·,·,?,–,4.61µM
SMILES,KB-3-1 tox,RORgamma inh,Gal4-VP16 FLuc,SW480 rereplic,KB-V1 cytotox,MCF10A rereplic
CCC(=O)NC(c1ccc(OC)c(OC)c1)c1cc(Cl)c2cccnc2c1O (stereo not given),3.26µM!,–,–,?,?,?
NNc1nc2c(Cl)c(Cl)ccc2s1,–,?,?,–,–,?
CC(C)(C)C(=O)Nc1cccc(C(=O)OCc2cc(=O)n3nc(C4CC4)sc3n2)c1,–,·,·,·,–,·
CN(C)c1ccc(/C=C2\C=Cc3ccccc32)cc1[N+](=O)[O-],–,·,·,·,–,·
COc1ccc(C(C)NC(=O)c2ccccc2Cl)cc1OC (stereo not given),–,–,–,–,?,–
C/C(=N\NC(=O)c1ccoc1C)c1ccc(Br)s1,–,6.31µM,11.2µM,–,–,–

# Source: PubChem
